A selection: hits, their analogues and other compounds. The true share with any hit is near 16%.
DT40 TDP1 CPT: qHTS for Inhibitors of human tyrosyl-DNA phosphodiesterase 1 (TDP1): qHTS in cells in presence of CPT; chicken DT40 Tdp1-/-;hTDP1 cells + 20 nM CPT, ATP luminescence, 48 h; Potency, µM (titrated, usually from 46.2 µM), hits mostly inhibitors; hit rate 12% among 420,000; AID 686979, 2013; further: nearly all actives have a fitted effect of over 55% in size
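Cell growth measured by CellTiter-Glo luminescence after a minimum 48 h, 37 C compound exposure with 20 nM CPT in Tdp1-knockout DT40 cells stably expressing hTDP1, seeded 400/well; qHTS titration format.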
DT40 TDP1 no CPT: qHTS for Inhibitors of human tyrosyl-DNA phosphodiesterase 1 (TDP1): qHTS in cells in absence of CPT; hit rate 15% among 420,000; DT40 Tdp1-/- hTDP1 cells, no CPT, ATP luminescence, 48 h; Potency, µM (titrated, usually from 46.2 µM), usual class: inhibitors; further: nearly all actives have a fitted effect of over 55% in size
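Camptothecin absent (DMSO only). Human TDP1-complemented DT40 knockout cells, 400 cells/well, 37 °C for minimum 48 hr; ATP measured via CellTiter-Glo, 30 min dark incubation, luminescence.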
uPA surface inh: qHTS for Inhibitors of Cell Surface uPA Generation; Potency, µM (doses to about 38.3 µM), actives largely listed as inhibitors; AID 540303, 2011; hit rate 0.31% among 330,000; cell surface uPA generation assay, qHTS; active means well fitted inhibition curve with a large enough effect; inconclusive means small, poorly fitted or top-dose-only effect; inactive means no such curve, though single readings can be large or run the other way; tested in mouse RAW 264.7 cells; further: nearly all actives have a fitted effect of over 55% in size
miR-21 act: qHTS Assay for Modulators of miRNAs and/orActivators of miR-21. HeLa miR-21 FLuc reporter, luciferase, 48 h. Potency, µM (titrated, usually from 38.3 µM), usual class: activators. 340,000 tested, under 10 active. AID 2288, 2010;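 further: miR-21 action dims this reporter so a rising signal means less miR-21 action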
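Compounds were titrated across several concentrations (up to approximately 40 uM) and incubated 48 hours with HeLa miR-21-FLuc reporter cells (miR-21 target sequence downstream of FLuc, endogenous miR-21). Readout was firefly luciferase luminescence after lytic detection reagent.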
TDP1 inh: qHTS Assay for Inhibitors of Tyrosyl-DNA Phosphodiesterase (TDP1); Tyrosyl-DNA phosphodiesterase 1 (Homo sapiens), Q9NUW8; recombinant TDP1, AlphaScreen DNA substrate cleavage; Potency, µM (titrated, usually from 130 µM), usual class: inhibitors; hit rate 0.28% among 350,000; AID 485290, 2010; further: nearly all actives have a fitted effect of over 40% in size
Target sequence (Q9NUW8 whole entry, looked up): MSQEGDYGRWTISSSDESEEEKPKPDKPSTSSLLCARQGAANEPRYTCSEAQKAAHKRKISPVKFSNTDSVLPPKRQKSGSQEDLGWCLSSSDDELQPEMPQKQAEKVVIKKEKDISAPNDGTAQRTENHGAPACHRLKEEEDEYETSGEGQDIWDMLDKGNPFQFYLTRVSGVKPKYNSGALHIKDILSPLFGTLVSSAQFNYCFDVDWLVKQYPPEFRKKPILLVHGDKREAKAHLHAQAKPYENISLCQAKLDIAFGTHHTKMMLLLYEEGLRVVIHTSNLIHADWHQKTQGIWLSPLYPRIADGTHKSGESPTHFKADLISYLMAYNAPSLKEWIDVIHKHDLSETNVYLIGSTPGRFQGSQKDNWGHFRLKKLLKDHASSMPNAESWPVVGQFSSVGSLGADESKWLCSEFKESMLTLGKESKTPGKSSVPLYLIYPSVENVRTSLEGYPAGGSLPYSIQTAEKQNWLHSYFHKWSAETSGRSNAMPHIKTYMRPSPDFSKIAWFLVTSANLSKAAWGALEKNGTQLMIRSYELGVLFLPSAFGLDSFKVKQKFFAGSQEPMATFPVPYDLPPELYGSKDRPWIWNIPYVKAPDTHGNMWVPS
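Recombinant E. coli-expressed Tdp1 (1 nM) preincubated with compound 15 min at RT, then 5'-biotin/3'-phosphotyrosine-FITC DNA substrate (15 nM) added for 5 min. AlphaScreen beads (10 ug/ml) added, 10 min RT; tyrosine-FITC cleavage read as signal loss.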
Numbers stand for hits; i = inactive; ? = inconclusive; nt = not tested or not shown; [ ] = another dose, or the depositor's remark. Unless noted, the call rests on the fitted dose curve; in most records, active means well fitted curve in the direction sought with a large enough effect; inconclusive means small, poorly fitted or top-dose-only effect, or another doubt; inactive means no such curve, though single readings can be large; an effect the other way counts as inactive or inconclusive.

SMILES	DT40 TDP1 CPT	DT40 TDP1 no CPT	uPA surface inh	miR-21 act	TDP1 inh
CCOC(=O)N1CCN(Cc2nc(N)nc(Nc3ccc(Oc4ccccc4)cc3)n2)CC1	?	16.4µM	i	i	i
Cc1ccc(CSc2nc3nc(C)cc(C)n3n2)cc1	i	i	i	i	i
COc1cccc(Cn2c(C(C)n3c(-c4cnccn4)nc4ccccc43)nc3ccccc32)c1 (centres undefined)	?	21µM	nt	nt	nt
CN(C)c1ccc(C=C2C(=O)c3ccccc3C2=O)cc1	i	i	nt	nt	nt
Clc1ccc2c(NCc3cccs3)ncnc2c1	13µM	21µM	i	i	nt
Nn1c(SCC(=O)Nc2ccc3c(c2)OCO3)nnc1C(F)(F)F	i	i	i	i	i
CN(C)c1nc(OCCNC(=O)COc2ccc(Cl)cc2Cl)nc(N(C)C)n1	7.3µM	8.2µM	i	i	i
COc1ccc(C(=O)Nc2nc3c(s2)CCCC3)cc1Cl	?	15µM	nt	i	i
Cc1cccnc1NC(=O)CN1C(=O)c2ccccc2S1(=O)=O	i	i	i	nt	i
O=[N+]([O-])c1ccc(Sc2ncccn2)c([N+](=O)[O-])c1	0.82µM	0.92µM	i	?	i
COCCNC(=O)CN(Cc1ccc(F)cc1)C(=O)CCC(=O)Nc1nccs1	i	i	i	i	i
CCCCCc1c(C)nc(N2CCc3ccccc3C2)[nH]c1=O	i	?	i	i	i
COc1ccc(N(C(=O)c2snc(C(N)=O)c2N)C(C(=O)NC2CCCC2)c2cc(OC)ccc2OC)c(OC)c1 (centres undefined)	23µM	29µM	i	i	i
COc1ccc(NC(=O)COc2ccc(S(=O)(=O)NC3CCCCC3)cc2)c(OC)c1	14.6µM	16.4µM	nt	i	i
CC(C)c1ccc(OC(=O)c2cccc(S(=O)(=O)N3CCN(C)CC3)c2)cc1	?	18µM	i	i	i
Cc1ccc(N/C(=C\C(=O)c2ccccc2)C(=O)O)cc1	i	i	i	i	i
CCCCN(CCC(=O)O)c1ccc(/C=C/c2ccnc3ccccc23)cc1	5.62µM	15.8µM	nt	nt	nt
C/C(=N\NC(=O)c1cccc(S(=O)(=O)N2CCCC2)c1)c1cccs1	?	i	i	i	i
COC1=CC(=NCl)C=CC1=NCl	21µM	16µM	nt	nt	nt
O=S(=O)(Cc1cc(Oc2ccccc2)nc(-c2ccccc2)n1)c1ccccc1	i	?	i	i	i
Cc1ccccc1CN1C[C@@H]2C[C@@H](c3cn[nH]c3-c3ccc(F)cc3)N3CCC[C@@]23C1=O	18µM	21µM	i	i	i
O=S(=O)(c1ccccc1)N1N=C(c2cccs2)CC1c1cccc(O)c1 (centres undefined)	?	16µM	i	i	i
COC(=O)c1scc(-c2ccc(C)cc2)c1S(=O)(=O)N1CCN(c2ccc(C)cc2C)CC1	14.6µM	9.2µM	nt	i	i
C/C(=N\NC(=O)CSCc1ccc([N+](=O)[O-])cc1)c1ccccc1	?	16.4µM	i	i	i
COC(=O)N1C(C2CC2)=Cc2ccccc2C1CC(C)=O (centres undefined)	nt	nt	nt	nt	i
SMILES	DT40 TDP1 CPT	DT40 TDP1 no CPT	uPA surface inh	miR-21 act	TDP1 inh
Cc1ccc(OCc2nc(-c3ccc(C(=O)NCCc4ccc(S(N)(=O)=O)cc4)cc3)oc2C)cc1	14.6µM	23.1µM	nt	i	i
Cc1c(C(=O)NCc2cccnc2)oc2ccc(S(=O)(=O)N3CCCCC3)cc12	10µM	14µM	nt	i	i
NC(=NC1C2CC3CC(C2)CC1C3)Nc1ccc(I)cc1 (centres undefined)	4.1µM	3.7µM	nt	nt	i
COC(=O)CSc1nnc2n(-c3ccc(OC)cc3)c(=O)c3c4c(sc3n12)CCCCC4	i	i	i	i	i
CCOc1cccc2sc(N(Cc3cccnc3)C(=O)C3CCCCC3)nc12	?	?	nt	i	i
CCCNC(=O)C1(CC2CC(c3ccccc3)=NO2)CCN(C(=O)OC(C)(C)C)CC1 (centres undefined)	?	?	i	nt	nt
Cc1cc(Br)ccc1OCC(=O)NNC(=O)c1cnccn1	?	21µM	?	i	i
Cc1ccc(-c2csc3ncnc(SCC(=O)c4ccc5c(c4)OCCO5)c23)cc1	?	?	nt	i	i
Cn1c(CO)cnc1SCc1ccc(F)cc1	i	i	i	i	i
O=Cc1cn(-c2ccccc2)nc1-c1ccccc1	?	?	i	i	nt
CCN(CC)CCOc1ccc(-c2c(C)c3c(ccc4ccccc43)oc2=O)cc1	i	i	nt	nt	nt
COC(=O)c1c(C)oc2ccc(N(C(=O)c3ccncc3)S(=O)(=O)c3ccc(OC)cc3)cc12	0.581µM	0.517µM	nt	i	nt
Cc1ccc2c(c1)N(C(=O)N1CCC(C(=O)NCc3cccs3)CC1)CC(C)O2 (centres undefined)	?	18µM	nt	i	i
O=C1CSC(=S)N1N1C(=O)c2cccc([N+](=O)[O-])c2C1=O	nt	nt	nt	i	2.8µM
COc1ccc(-n2c(SCC(=O)Nc3ccccc3)nc3c(c2=O)SCC3)cc1	i	i	i	i	i
CC(C(=O)NCc1ccc(F)cc1)n1ccc2cc(S(=O)(=O)N3CCCC3)ccc21 (centres undefined)	?	?	i	i	i
Cc1ccc(S(=O)(=O)N2CCC(=O)N(C(COCc3ccc(Cl)cc3Cl)Cc3ccccc3)CC2)cc1 (centres undefined)	?	?	i	i	i
CC(=O)c1cccc(NC(=O)C(=O)c2cn(CC(=O)N3CCCCC3)c3ccccc23)c1	26µM	23µM	i	i	i
CCOc1ccc2nc(NS(=O)(=O)c3cccs3)sc2c1	i	i	i	i	nt
COc1ccc(C(=O)NCCc2sc(-c3ccc(Cl)cc3)nc2C)c(OC)c1	16µM	?	nt	i	i
CCOC(=O)c1c(C)[nH]c(C(=O)COC(=O)c2ccc([N+](=O)[O-])o2)c1C	16µM	26µM	i	nt	i
COc1ccc(Cl)cc1NC(=O)CN(C)C(=O)Cc1ccc(-c2ccccc2)cc1	i	i	i	nt	i
CCC(=O)N1CCc2cc(S(=O)(=O)CCC(=O)N3CCN(c4cccc(Cl)c4)CC3)ccc21	21µM	9.2µM	nt	i	i
Cn1c(N)c(C(=O)COC(=O)c2ccc(Br)o2)c(=O)n(C)c1=O	i	i	i	i	i

From PubChem BioAssay
